Measurements from PubChem BioAssay AID2685 (National Center for Advancing Translational Sciences (NCATS), 2010).
Screen size: about 320,000 compounds; about 2,100 (0.66%) were called active. About 53% were inconclusive and are not listed. Calls follow the shape of the dose curve; as a rule, active = well fitted inhibition curve with a large enough effect in the signal ratio, with a control signal flat (not every such curve was filed as active); inconclusive = small, poorly fitted or top-dose-only effect, or effect the other way, or a change in a side signal; inactive = flat fitted curve, though single readings scatter; the % refers to the signal ratio. The list comes from a sample in which actives are over-represented; it also holds similar structures and randomly drawn compounds.

Assay: qHTS Assay for Lipid Storage Modulators in Drosophila S3 Cells;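 as to cell number change: cells counted by Cell Tracker Red CMTPX staining in the red channel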
Details: BODIPY lipid droplet fluorescence, 18-24 h, cells fed with added oleic acid; cell number change: measured here: cell count max response; series mostly up to 46.1 µM
Method in brief: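 Laser-scanning cytometry quantifies lipid droplet accumulation (500–530 nm total intensity; droplet/cell object ratio) in oleic acid-fed (400 uM added) Drosophila S3 cells treated with a concentration series. 20 uM Triacsin C defined 100% inhibition.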
Potency is read from the fitted curve at half-maximal effect.

| Compound | Potency | cell number change [%] | outcome |
| --- | --- | --- | --- |
| COc1ccc(CNC(=O)CN2C(=O)NC(C)(c3cccc4ccccc34)C2=O)cc1OC (stereo not given) | 18.4 µM (active) | -4.84 | – |
| CC(=O)N1CC(C)Sc2ccc(S(=O)(=O)NCc3ccc(Cl)cc3)cc21 (stereo not given) | inactive | 17.6 | – |
| COc1cc(/C=C2\CC/C(=C\c3ccc(OCCO)c(OC)c3)C2=O)ccc1OCCO | 16.4 µM (active) | 11.6 | – |
| Cc1ccc(NC(=O)C(C)Sc2nnc(C)n2CC2CCCO2)cc1 (stereo not given) | inactive | 11.7 | – |
| COc1ccc(/C=C/C(=O)O)cc1S(=O)(=O)NC1CCS(=O)(=O)C1 (stereo not given) | inactive | 23.6 | – |
| C=CCOc1ccc2ccccc2c1CNn1cn[nH]c1=S | inactive | 10.6 | – |
| O=C(C1CCC1)N1CCCc2cc(S(=O)(=O)N3CCN(c4ccccc4)CC3)ccc21 | 3.26 µM (active) | -3.36 | – |
| COc1ccccc1NC(=O)C1CCCN(S(=O)(=O)c2cnc[nH]2)C1 (stereo not given) | inactive | 1.66 | – |
| COc1cc(NC(=O)c2ccc([N+](=O)[O-])cc2)c(OC)cc1NC(=O)CC(C)C | inactive | 14.3 | – |
| COc1cccc(NC(=O)c2ccc3nc(C)sc3c2)c1 | inactive | 0.275 | – |
| CCOC(=O)c1cc(CC)sc1NC(=O)CN1CCN(C(=O)C2CCCO2)CC1 (stereo not given) | inactive | -6.11 | – |
| COc1ccccc1/C=C/C1C(C(=O)OCC(C)C)=C(C)N=C2SCCC(=O)N21 (stereo not given) | inactive | 9.42 | – |
| CCn1c(=O)n(CC)c2cc(N3CCCC3)c(NC(=O)c3ccc(C)cc3)cc21 | inactive | -23.8 | – |
| Cc1cccc(C(CC(=O)N2CCCCC2)c2ccccc2)c1O (stereo not given) | inactive | -18.8 | – |
| COC(=O)c1ccc2c(=O)n(CCCCCC(=O)O)c(=S)[nH]c2c1 | inactive | 9.06 | – |
| CC1CCCN(S(=O)(=O)c2ccc(NC(=O)CNC3CCCC3)cc2)C1 (stereo not given) | inactive | -7.89 | – |
| O=C(Nc1ccc(Cl)cc1)C1CCC(=O)N1Cc1ccccc1Cl (stereo not given) | inactive | -16.5 | – |
| Cc1ccc(Cl)cc1NC(=O)CNC(=O)N1CC(=O)Nc2ccccc21 | inactive | -12.7 | – |
| CN(Cc1ccc2c(c1)OCO2)C(=O)c1cc(-c2ccccc2)c(N2CCOCC2)s1 | inactive | -5.64 | – |
| CCOC(=O)C(C(=O)OCC)N(C#N)c1nc(N(C)C)nc(N(C)C)n1 | inactive | 12.4 | – |
| COc1ccccc1N1CCN(C(c2cccs2)c2nnnn2C2CCCC2)CC1 (stereo not given) | inactive | -7.64 | – |
| CC(C)(C)NC(=O)NC12CC3CC(CC(C3)C1)C2 | inactive | 0.331 | – |
| CC(=C1C(=O)c2ccccc2C1=O)N1CCN(Cc2ccccc2)CC1 | inactive | 11.8 | – |

| Compound | Potency | cell number change [%] | outcome |
| --- | --- | --- | --- |
| O=c1oc(-c2ccccc2Br)nc2ccccc12 | inactive | -5.52 | – |
| Cc1cccc2c(C(=O)O)c3c(nc12)CCCCC3 | 18.4 µM (active) | -17 | – |
| COc1cc(C2CC(=O)Oc3c(C(CCN4CCN(c5ccccc5)CC4)c4ccc(N(C)C)cc4)c(OC)cc(OC)c32)cc(OC)c1OC (stereo not given) | inactive | -0.692 | – |
| CCOc1ccc(C(=O)NNC(=O)c2cc(S(=O)(=O)N3CCOCC3)ccc2Cl)cc1 | 25.9 µM (active) | 8.57 | – |
| COc1nc(OC)nc(N2CCC(C(=O)Nc3cccc4c3CCCC4)CC2)n1 | inactive | -6.45 | – |
| O=C(Nc1ccc(F)cc1)c1ccc(CN2CCc3ccccc3C2)cc1 | 5.17 µM (active) | -4.53 | – |
| Cc1cc(C)cc(N(CC(=O)NC2CCCC2)C(=O)c2csnn2)c1 | inactive | 20 | – |
| CCn1nc(C)cc1C(=O)NC1CCCc2c1cnn2-c1ccc(C)c(C)c1 (stereo not given) | inactive | -8.5 | – |
| Clc1ccc(-c2noc(CCCOc3ccccc3)n2)cc1 | inactive | -10.9 | – |
| COc1ccc(CCNC(=O)c2cc3c(=O)n4ccccc4nc3n(Cc3ccco3)c2=N)cc1OC | inactive | -20.4 | – |
| Cc1ccc(N=Nc2ccc3ccccc3c2O)cc1 | 0.058 µM (active) | 1.47 | – |
| COc1ccc(N(CC(=O)NCc2ccccc2OC)S(=O)(=O)c2ccccc2)cc1 | 8.2 µM (active) | 10.9 | – |
| O=C(CSC1=NCCS1)N1CCN(c2ccccc2)CC1 | inactive | -11.5 | – |
| COc1ccc(-c2cc(C(=O)Nc3nc4ccccc4s3)c3ccccc3n2)cc1OC | inactive | 2.3 | – |
| Cc1ccccc1NC(=O)NC1(C(=O)NCCCN2CCOCC2)CCCCC1 | inactive | -17.7 | – |
| O=C(NCCOc1nc(N2CCCCC2)nc(N2CCOCC2)n1)Nc1ccccc1 | 0.731 µM (active) | -5.19 | – |
| COc1cccc(NC(=O)Cn2nnc(C(=O)Nc3ccccc3)c2N)c1 | inactive | -18.5 | – |
| CCOC(=O)C1CCCN(C(=O)C2CCN(S(=O)(=O)c3c(C)noc3/C=C/c3ccccc3F)CC2)C1 (stereo not given) | inactive | 2.99 | – |
| COc1ccc(COC(=O)C2CC(=O)N(Cc3ccc(C)cc3)C2)cc1 (stereo not given) | – | -16.1 | inactive [at 0.369 µM] |
| Cc1cc(=O)oc(C)c1C(=O)Nc1ccc(Cl)cn1 | inactive | 1.04 | – |
| CC(=O)NC12CC3CC(C1)CC(C(=O)Nc1nc4ccc(F)cc4s1)(C3)C2 | inactive | -27.9 | – |
| O=C(Cc1ccc(F)cc1)N1CCN(c2ccc([N+](=O)[O-])cc2)CC1 | inactive | 11.6 | – |
